{"source": "PubChem BioAssay AID1224864", "about": "(Chung Lab, Department of Pediatrics, Emory University, 2016)", "note": "The whole screen tested about 2,000 compounds, of which about 20 (1%) were called active. How the calls were made is not given here. What follows is part of a selection rich in actives, with near analogues and random picks from the rest."}
{"molecular_target": "Cystic fibrosis transmembrane conductance regulator (Homo sapiens) (UniProt P13569)", "sequence (P13569 whole entry, looked up, stated change not applied)": "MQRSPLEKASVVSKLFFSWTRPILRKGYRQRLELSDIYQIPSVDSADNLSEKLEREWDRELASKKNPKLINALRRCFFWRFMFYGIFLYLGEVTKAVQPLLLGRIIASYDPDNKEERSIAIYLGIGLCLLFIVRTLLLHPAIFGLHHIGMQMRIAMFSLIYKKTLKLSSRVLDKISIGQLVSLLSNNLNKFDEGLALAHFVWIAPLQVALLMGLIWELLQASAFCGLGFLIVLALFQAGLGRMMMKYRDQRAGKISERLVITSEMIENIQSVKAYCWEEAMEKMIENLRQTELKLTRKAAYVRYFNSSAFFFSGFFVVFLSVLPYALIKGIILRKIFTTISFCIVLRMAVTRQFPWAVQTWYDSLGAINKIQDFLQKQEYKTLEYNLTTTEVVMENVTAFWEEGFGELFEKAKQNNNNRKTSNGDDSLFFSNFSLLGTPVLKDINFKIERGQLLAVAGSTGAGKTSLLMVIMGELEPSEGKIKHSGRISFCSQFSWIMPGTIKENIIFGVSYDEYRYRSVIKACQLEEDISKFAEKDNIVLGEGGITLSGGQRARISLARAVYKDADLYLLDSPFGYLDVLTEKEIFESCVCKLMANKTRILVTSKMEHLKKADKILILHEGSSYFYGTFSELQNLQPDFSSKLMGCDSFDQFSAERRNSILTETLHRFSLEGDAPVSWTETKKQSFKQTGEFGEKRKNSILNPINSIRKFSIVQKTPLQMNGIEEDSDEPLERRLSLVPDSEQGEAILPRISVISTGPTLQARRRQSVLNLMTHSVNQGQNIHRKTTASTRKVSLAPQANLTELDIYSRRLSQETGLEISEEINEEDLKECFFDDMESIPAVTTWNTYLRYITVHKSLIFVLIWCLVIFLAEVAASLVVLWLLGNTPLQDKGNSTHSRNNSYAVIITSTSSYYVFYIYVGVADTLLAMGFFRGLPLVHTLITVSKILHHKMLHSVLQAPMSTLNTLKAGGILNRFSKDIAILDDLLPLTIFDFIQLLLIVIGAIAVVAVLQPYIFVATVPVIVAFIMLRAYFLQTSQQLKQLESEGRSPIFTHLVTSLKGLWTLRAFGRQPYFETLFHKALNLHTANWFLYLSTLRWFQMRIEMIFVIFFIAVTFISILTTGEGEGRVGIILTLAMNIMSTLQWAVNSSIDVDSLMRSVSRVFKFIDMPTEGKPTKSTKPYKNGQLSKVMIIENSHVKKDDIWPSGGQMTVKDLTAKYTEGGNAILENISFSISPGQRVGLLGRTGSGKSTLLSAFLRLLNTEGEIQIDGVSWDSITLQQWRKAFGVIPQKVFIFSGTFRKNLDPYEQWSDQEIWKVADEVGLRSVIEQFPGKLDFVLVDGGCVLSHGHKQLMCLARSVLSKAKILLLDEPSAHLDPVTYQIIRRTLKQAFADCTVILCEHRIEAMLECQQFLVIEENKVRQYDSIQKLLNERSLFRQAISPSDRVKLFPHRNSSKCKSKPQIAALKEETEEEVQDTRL", "experiment": "F508del-CFTR plasma membrane relocalization enhancers – imaging, HeLa, high-content microscopy, immunofluorescence, primary screen (AID 1224864);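 further: HeLa cells stably expressing F508del-CFTR stained with 3G11 antibody against NBD1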;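 on plasma membrane CFTR intensity: mean immunofluorescence in a thin cell-margin band taken as plasma membrane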", "details": "PM immunofluorescence imaging, 24 h, at 10 µM, stronger effect = higher value, relative to vehicle wells set at 100; total CFTR intensity: measured here: total cellular F508del-CFTR signal", "units": {"total CFTR intensity": "%"}}
{"smiles": "Cc1cccc(-c2ncc(CN3CCN(CC(C)C)C(CCO)C3)cn2)c1", "note": "(configuration not stated)", "plasma membrane CFTR intensity": "80% (inactive)", "total CFTR intensity": 81}
{"smiles": "CCNC(=O)c1sc2cc(C)ccc2c1Cl", "plasma membrane CFTR intensity": "92% (inactive)", "total CFTR intensity": 95}
{"smiles": "CC(COc1ccccc1)N(CCCl)Cc1ccccc1", "note": "(configuration not stated)", "plasma membrane CFTR intensity": "78% (inactive)", "total CFTR intensity": 80}
{"smiles": "COC(=O)C1[C@H]2C(=O)N(Cc3cccs3)C[C@]23C=C[C@H]1O3", "note": "(some centres not stated)", "plasma membrane CFTR intensity": "92% (inactive)", "total CFTR intensity": 95}
{"smiles": "CC(C)OC(=O)CC1C(=O)NCCN1C(=S)NC(=O)c1ccccc1Cl", "note": "(configuration not stated)", "plasma membrane CFTR intensity": "79% (inactive)", "total CFTR intensity": 80}
{"smiles": "Cc1cccc2c(C(=O)O)cc(-c3cccnc3)nc12", "plasma membrane CFTR intensity": "94% (inactive)", "total CFTR intensity": 93}
{"smiles": "O[C@@H](CNC[C@H](O)c1ccccc1)c1ccccc1", "plasma membrane CFTR intensity": "90% (inactive)", "total CFTR intensity": 84}
{"smiles": "CCN(CC)CCCNC(=O)C1c2ccccc2Oc2ccccc21", "plasma membrane CFTR intensity": "84% (inactive)", "total CFTR intensity": 85}
{"smiles": "FC(F)(F)c1ccc(-c2noc(CN3CCCN(C4CCCCC4)CC3)n2)cc1", "plasma membrane CFTR intensity": "95% (inactive)", "total CFTR intensity": 100}
{"smiles": "NC12CC3CC(C1)CC(O)(C3)C2", "plasma membrane CFTR intensity": "89% (inactive)", "total CFTR intensity": 91}
{"smiles": "COc1cccc(CC2CC(=O)N(c3ccc4c(C)cc(=O)oc4c3)C2=O)c1", "note": "(configuration not stated)", "plasma membrane CFTR intensity": "77% (inactive)", "total CFTR intensity": 83}
{"smiles": "CCOCc1cc(C)[nH]c(=O)c1C#N", "plasma membrane CFTR intensity": "80% (inactive)", "total CFTR intensity": 83}
{"smiles": "O=C1OC(=O)C2C1[C@@H]1CC[C@H]2O1", "note": "(some centres not stated)", "plasma membrane CFTR intensity": "120% (active)", "total CFTR intensity": 133}
{"smiles": "CCOC(=O)C1C(=O)CC(C)(O)C(C(=O)OCC)C1/C=C/c1ccccc1", "note": "(configuration not stated)", "plasma membrane CFTR intensity": "95% (inactive)", "total CFTR intensity": 102}
{"smiles": "Fc1ccc(NC(=S)Nc2ccccc2Cl)cc1", "plasma membrane CFTR intensity": "92% (inactive)", "total CFTR intensity": 93}
{"smiles": "Cc1cccc(CN2CCN(C(c3ccccc3)c3ccc(Cl)cc3)CC2)c1", "note": "(configuration not stated)", "plasma membrane CFTR intensity": "92% (inactive)", "total CFTR intensity": 107}
{"smiles": "Cn1cc(CN2CCC(C(=O)N3CCCCC3)CC2)c(-c2ccccc2F)n1", "plasma membrane CFTR intensity": "79% (inactive)", "total CFTR intensity": 72}
{"smiles": "Cc1ccc(CN2CCN(CCCc3ccccc3)CC2CCO)cc1", "note": "(configuration not stated)", "plasma membrane CFTR intensity": "82% (inactive)", "total CFTR intensity": 85}
{"smiles": "CCOC(=O)C1C2C=CC3(CN(c4ccc(Cl)c(F)c4)C(=O)C13)O2", "note": "(configuration not stated)", "plasma membrane CFTR intensity": "84% (inactive)", "total CFTR intensity": 83}
{"smiles": "CCOC(=O)Cc1c(C)nc(N)[nH]c1=O", "plasma membrane CFTR intensity": "82% (inactive)", "total CFTR intensity": 81}
{"smiles": "C/C(=N\\N=C1/NC(=O)C(CC(=O)Nc2ccc(Cl)cc2)S1)c1ccco1", "note": "(configuration not stated)", "plasma membrane CFTR intensity": "81% (inactive)", "total CFTR intensity": 80}
{"smiles": "CS(=O)(=O)Oc1ccc2c(c1)O/C(=C\\C=C\\c1ccccc1)C2=O", "plasma membrane CFTR intensity": "92% (inactive)", "total CFTR intensity": 97}
{"smiles": "O=C1C(=O)c2ccccc2C(O)=C1c1ccccc1F", "plasma membrane CFTR intensity": "70% (inactive)", "total CFTR intensity": 75}
{"smiles": "O=C(O)C(O)c1ccccc1", "note": "(configuration not stated)", "plasma membrane CFTR intensity": "89% (inactive)", "total CFTR intensity": 81}
{"smiles": "CC(COc1ccccc1)NC(C)C(O)c1ccc(O)cc1", "note": "(configuration not stated)", "plasma membrane CFTR intensity": "104% (active)", "total CFTR intensity": 121}
{"smiles": "Cc1ccc2occ(C(=O)c3ccco3)c(=O)c2c1", "plasma membrane CFTR intensity": "86% (inactive)", "total CFTR intensity": 90}
